According to PubChem BioAssay AID1159580 (chemical genetic matrix, 2015):
Values joined by “and” are separate entries in the source; they are usually repeats but may differ in a detail not shown here. Equal entries are not always repeated. The whole screen tested about 5,500 compounds, of which about 2,000 (36%) were called active. Inconclusive results (about 18%) are left out. No stated cut-off is given here; in the data, active means normalized growth mostly below about 0.91 (no sharp cut-off); inconclusive means no clear call, values can overlap the other calls; inactive means mostly above about 0.92. The list shows a part of the results.

Test: chemical genetic growth profiling, strain panel (AID 1159580);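 further: tested at 20 µM; growth read once vehicle control cultures reached saturation at 30 °C; 1 = growth at the plate median or of vehicle wells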
Details: S. cerevisiae deletion strains, growth OD

In the case of O=C(/C=C/c1ccccc1)c1ccc(O)cc1, the normalized growth (locus YAL013W, strain DEP1, stronger effect = lower value) is reported as 0.736 (active), the normalized growth (locus YAL021C, strain ccr4, stronger effect = lower value) is reported as 0.633 (active) and the normalized growth (locus YAL026C, strain drs2, stronger effect = lower value) is reported as 0.192 (active). For the same compound, the normalized growth (locus YAL030W, strain snc1, stronger effect = lower value) was 0.247 (active), the normalized growth (locus YBL061C, strain skt5, stronger effect = lower value) was 0.263 (active) and the normalized growth (locus YBR009C, strain hhf1, stronger effect = lower value) was 0.0771 (active). For the same compound, the normalized growth (locus YBR021W, strain FUR4, stronger effect = lower value) was 0.891 (inactive), the normalized growth (locus YBR023C, strain chs3, stronger effect = lower value) was 0.399 (active) and the normalized growth (locus YBR171W, strain sec66, stronger effect = lower value) was 0.112 (active). The normalized growth (locus YBR229C, strain ROT2, stronger effect = lower value) was 0.887 (active), the normalized growth (locus YBR231C, strain swc5, stronger effect = lower value) was 0.315 (active) and the normalized growth (locus YBR279W, strain paf1, stronger effect = lower value) was 0.494 (active). The normalized growth (locus YCL011C, strain gbp2, stronger effect = lower value) was 0.1 (active), the normalized growth (locus YCL016C, strain dcc1, stronger effect = lower value) was 0.2 (active) and the normalized growth (locus YCL029C, strain bik1, stronger effect = lower value) was 0.831 (active). For the same compound, the normalized growth (locus YCL061C, strain MRC1, stronger effect = lower value) was 0.102 (active), the normalized growth (locus YCL069W, strain vba3, stronger effect = lower value) was 0.218 (active) and the normalized growth (locus YCR088W, strain abp1, stronger effect = lower value) was 0.157 (active). The normalized growth (locus YDL005C, strain med2, stronger effect = lower value) was 0.64 (active), the normalized growth (locus YDL035C, strain GPR1, stronger effect = lower value) was 0.723 (active) and the normalized growth (locus YDL040C, strain nat1, stronger effect = lower value) was 0.706 (active). For the same compound, the normalized growth (locus YDL074C, strain BRE1, stronger effect = lower value) was 0.593 (active), the normalized growth (locus YDL101C, strain DUN1, stronger effect = lower value) was 0.618 (active) and the normalized growth (locus YDL134C, strain PPH21, stronger effect = lower value) was 0.661 (active). The normalized growth (locus YDL185W, strain tfp1, stronger effect = lower value) was 0.817 (active), the normalized growth (locus YDL192W, strain arf1, stronger effect = lower value) was 0.726 (active) and the normalized growth (locus YDR001C, strain nth1, stronger effect = lower value) was 0.316 (active). For the same compound, the normalized growth (locus YDR069C, strain doa4, stronger effect = lower value) was 0.742 (active), the normalized growth (locus YDR101C, strain arx1, stronger effect = lower value) was 0.88 (active) and the normalized growth (locus YDR137W, strain rgp1, stronger effect = lower value) was 0.198 (active). For the same compound, the normalized growth (locus YDR150W, strain NUM1, stronger effect = lower value) was 0.87 (active), the normalized growth (locus YDR159W, strain sac3, stronger effect = lower value) was 0.26 (active) and the normalized growth (locus YDR162C, strain NBP2, stronger effect = lower value) was 0.182 (active). For the same compound, the normalized growth (locus YDR195W, strain ref2) was 0.22 (active), the normalized growth (locus YDR297W, strain sur2, stronger effect = lower value) was 0.19 (active) and the normalized growth (locus YDR318W, strain mcm21, stronger effect = lower value) was 0.788 (active). For the same compound, the normalized growth (locus YDR334W, strain swr1, stronger effect = lower value) was 0.185 (active), the normalized growth (locus YDR335W, strain msn5, stronger effect = lower value) was 0.16 (active) and the normalized growth (locus YDR388W, stronger effect = lower value) was 0.863 (active). For the same compound, the normalized growth (locus YDR392W, strain spt3, stronger effect = lower value) was 0.0785 (active), the normalized growth (locus YDR502C, strain sam2, stronger effect = lower value) was 0.758 (active) and the normalized growth (locus YEL003W, strain gim4, stronger effect = lower value) was 0.0639 (active). For the same compound, the normalized growth (locus YEL037C, strain rad23, stronger effect = lower value) was 0.602 (active), the normalized growth (locus YEL061C, strain CIN8 (second series), stronger effect = lower value) was 0.0689 (active) and the normalized growth (locus YEL061C, strain CIN8, stronger effect = lower value) was 0.506 (active). The normalized growth (locus YER015W, strain faa2, stronger effect = lower value) was 0.264 (active), the normalized growth (locus YER016W, strain bim1, stronger effect = lower value) was 0.176 (active) and the normalized growth (locus YER110C, stronger effect = lower value) was 0.89 (active). The normalized growth (locus YER111C, strain swi4, stronger effect = lower value) was 0.124 (active), the normalized growth (locus YER155C, strain BEM2 (second series), stronger effect = lower value) was 0.093 (active) and the normalized growth (locus YER155C, strain BEM2, stronger effect = lower value) was 0.568 (active). The normalized growth (locus YER167W, strain BCK2, stronger effect = lower value) was 0.74 (active), the normalized growth (locus YFR010W, strain ubp6, stronger effect = lower value) was 0.648 (active) and the normalized growth (locus YGL078C, strain dbp3, stronger effect = lower value) was 0.926 (inactive). The normalized growth (locus YGL086W, strain mad1, stronger effect = lower value) was 0.733 (active), the normalized growth (locus YGL167C, strain pmr1, stronger effect = lower value) was 0.83 (active) and the normalized growth (locus YGL173C, strain kem1, stronger effect = lower value) was 0.403 (active). For the same compound, the normalized growth (locus YGL227W, strain vid30, stronger effect = lower value) was 0.0651 (active), the normalized growth (locus YGL240W, strain doc1, stronger effect = lower value) was 0.358 (active) and the normalized growth (locus YGL248W, strain PDE1, stronger effect = lower value) was 0.716 (active). The normalized growth (locus YGL253W, strain hxk2, stronger effect = lower value) was 0.177 (active), the normalized growth (locus YGR078C, strain PAC10, stronger effect = lower value) was 0.429 (active) and the normalized growth (locus YGR135W, strain pre9, stronger effect = lower value) was 0.771 (active). For the same compound, the normalized growth (locus YGR229C, strain SMI1, stronger effect = lower value) was 0.253 (active), the normalized growth (locus YGR252W, strain gcn5, stronger effect = lower value) was 0.648 (active) and the normalized growth (locus YHR013C, strain ard1, stronger effect = lower value) was 0.353 (active). The normalized growth (locus YHR027C, strain rpn1, stronger effect = lower value) was 0.51 (active), the normalized growth (locus YHR030C, strain SLT2, stronger effect = lower value) was 0.38 (active) and 0.945 (inactive) and the normalized growth (locus YHR079C, strain IRE1 (second series), stronger effect = lower value) was 0.494 (active). The normalized growth (locus YHR079C, strain IRE1, stronger effect = lower value) was 0.788 (active), the normalized growth (locus YHR094C, strain hxt1, stronger effect = lower value) was 0.944 (inactive) and the normalized growth (locus YHR129C, strain ARP1, stronger effect = lower value) was 0.635 (active). For the same compound, the normalized growth (locus YHR142W, strain chs7, stronger effect = lower value) was 0.113 (active), the normalized growth (locus YHR200W, strain rpn10, stronger effect = lower value) was 0.898 (active) and the normalized growth (locus YIL066C, strain RNR3, stronger effect = lower value) was 0.515 (active). The normalized growth (locus YIL073C, strain SPO22, stronger effect = lower value) was 0.7 (inactive), the normalized growth (locus YIL125W, strain kgd1, stronger effect = lower value) was 0.931 (active) and the normalized growth (locus YIR030C, strain dcg1, stronger effect = lower value) was 0.853 (active). For the same compound, the normalized growth (locus YJL092W, strain hpr5, stronger effect = lower value) was 0.299 (active), the normalized growth (locus YJL095W, strain BCK1 (second series), stronger effect = lower value) was 0.0714 (active) and the normalized growth (locus YJL095W, strain BCK1, stronger effect = lower value) was 0.205 (active) and 0.945 (inactive). The normalized growth (locus YJL115W, strain asf1, stronger effect = lower value) was 0.444 (active), the normalized growth (locus YJL129C, strain trk1, stronger effect = lower value) was 0.209 (active) and the normalized growth (locus YJL134W, strain LCB3, stronger effect = lower value) was 0.93 (inactive). The normalized growth (locus YJL154C, strain vps35, stronger effect = lower value) was 0.678 (active), the normalized growth (locus YJL164C, strain tpk1, stronger effect = lower value) was 0.162 (active) and the normalized growth (locus YJL166W, strain qcr8, stronger effect = lower value) was 0.0857 (active). The normalized growth (locus YJL168C, strain set2, stronger effect = lower value) was 0.913 (active), the normalized growth (locus YJL187C, strain SWE1 (second series), stronger effect = lower value) was 0.697 (active) and the normalized growth (locus YJR043C, strain POL32, stronger effect = lower value) was 0.597 (active). The normalized growth (locus YJR066W, strain TOR1, stronger effect = lower value) was 0.883 (inactive).
